Only some compounds are listed: those with a hit (about 19% of all), similar ones and a draw of the others.
DT40 TDP1 no CPT: qHTS for Inhibitors of human tyrosyl-DNA phosphodiesterase 1 (TDP1): qHTS in cells in absence of CPT. DT40 Tdp1-/- hTDP1 cells, no CPT, ATP luminescence, 48 h. Potency, µM (doses to about 46.2 µM), for inactives: at the highest dose activity change, negative = growth inhibition, most hits filed as inhibitors. 420,000 tested, 15% active. AID 686978, 2013; also: potency is read from the fitted curve at half-maximal effect; nearly all actives have a fitted effect of over 55% in size
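A cellular qHTS used chicken DT40 cells lacking endogenous Tdp1 but carrying stably transfected human TDP1. Compounds were applied without camptothecin, and cell growth kinetics were judged by ATP-dependent luminescence after ≥48 hr.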
DT40 TDP1 CPT: growth inhibition of DT40 Tdp1-/-;hTDP1 cells with camptothecin (screen for TDP1 inhibitors). chicken DT40 Tdp1-/-;hTDP1 cells + 20 nM CPT, ATP luminescence, 48 h. Potency, µM (top dose mostly 46.2 µM), without a hit: at the top dose activity change, negative = growth inhibition, usual class: inhibitors. 420,000 tested, 12% active; also: potency is read from the fitted curve at half-maximal effect; nearly all actives have a fitted effect of over 55% in size
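Chicken DT40 Tdp1-/- cells stably complemented with human TDP1 were seeded at 400 cells/well in medium containing 20 nM camptothecin, exposed to pin-transferred compounds, and grown at 37 °C for at least 48 hr. Viability was read as ATP luminescence.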
HT1080 IDH1KD tx: kills HT-1080 cells with IDH1 knockdown. HT-1080 IDH1 knockdown viability, ATP luminescence, 48 h. Potency, µM (highest dose often 46.1 µM), without a hit: top-dose activity, negative = toxicity, actives largely listed as cytotoxic. 360,000 tested, 2% active. AID 686971;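 also: potency is read from the fitted curve at half-maximal effect; 0% = DMSO wells and -100% = cell-free medium wells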
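Cytotoxicity counter-line: IDH1KD HT-1080, 48 h, CellTiter-Glo. Curves classed by r2, magnitude and activity.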
IL-1B inflam inh: blocks inflammasome-driven IL-1 beta release | AID 743279 | activity change, % at 57.5 µM | THP-1 LPS/ATP IL-1B secretion, AlphaLISA, 16 h; hits give low values | 360,000 tested, 4.7% active; in the data active = activity change below about -50%; inconclusive = mostly about -30% to -49%
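THP-1 cells pretreated 1 hr with compounds (up to 57.5 uM final), then stimulated with LPS (250 ng/mL final) plus ATP (1.25 mM final); secreted IL-1B measured by AlphaLISA after 16 hr, decreased signal indicating inhibition.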
HT1080NT lethal: kills 2HG-producing HT-1080-NT fibrosarcoma cells; HT-1080-NT fibrosarcoma viability, CellTiter-Glo ATP luminescence, 48 h; Potency, µM (series often up to 46.1 µM), for the others: top-dose activity, negative = less viability, most hits filed as cytotoxic; 360,000 tested, 1.6% active; AID 686970;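 also: NT is the 2HG producing partner of a matched IDH1 knockdown line; potency is read from the fitted curve at half-maximal effect; 0% = DMSO-treated cells and -100% = media-only wells without cells; nearly all actives have a fitted effect of over 55% in size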
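Viability of the 2HG-overproducing fibrosarcoma line after 48 hours of compound exposure at 37 degrees C was determined by luminescence with CellTiter-Glo, and concentration-effect curves were then fitted and categorized.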
Starred values were filed as active, the others as inactive; ? = inconclusive; / = not tested or not shown; [ ] = remark or other dose. Unless noted, calls follow the shape of the dose curve; as a rule, active = well fitted curve in the direction sought with a large enough effect; inconclusive = small, poorly fitted or top-dose-only effect, or another doubt; inactive = no such curve, though single readings can be large; an effect the other way counts as inactive or inconclusive. Unless noted, % is scaled to controls: 0 for no effect and ±100 for the full control effect.

SMILES	DT40 TDP1 no CPT	DT40 TDP1 CPT	HT1080 IDH1KD tx	IL-1B inflam inh	HT1080NT lethal
O=C1N=C(N2CCCCC2)S/C1=C\c1ccccc1F	?	7.0%	-3.1%	-64.3*	2.3%
CCN(CC)C(=O)[C@H]1C[C@H](CC(=O)NC(C)(C)C)C(=O)N2CCc3c([nH]c4cc(-c5ccco5)ccc34)[C@]12C	18.4µM*	23.1µM*	-0.1%	-8.1	-5.5%
CC(=O)N1c2ccc(Cl)cc2C2C=CCC2C1c1cccc2ccccc12 (configuration not stated)	?	23.1µM*	?	?	?
CC1CCCC(NC(=O)c2ccc3c(=O)n(CC4CCCO4)c(=O)[nH]c3c2)C1C (configuration not stated)	18.4µM*	?	-1.9%	-24.5	-4.9%
Cc1ccc(NC(=O)c2cccs2)cc1NC(=O)c1ccc(F)cc1	?	7.3%	?	-60.0*	-22.9%
Nc1nccnc1C(=O)OCC(=O)NNC(=O)c1ccccc1	3.1%	-6.0%	11.5%	20.2	1.3%
O=Cc1cn(-c2ccccc2)nc1-c1ccc(F)cc1	20.6µM*	?	5.1%	-17.6	2.3%
COCCC(=O)N1CCC(C(=O)Nc2ccc(Oc3ccccc3)nc2)CC1	1.0%	?	8.5%	16.3	12.2%
Cc1cccc(N2CCN(C(=O)CCNC(=O)Cn3ccc4ccccc4c3=O)CC2)c1C	14.6µM*	?	0.9%	12.6	-0.5%
COc1ccccc1C(=O)NCC1(N2CCN(C)CC2)CCCCC1	-6.5%	-17.1%	/	/	/
COC(=O)c1sccc1NC(=O)c1c(F)c(F)c(F)c(F)c1F	?	?	?	-101.9*	18.4µM*
CCN1C(=O)[C@H]2[C@@H](c3ccc(-c4cc(C(C)=O)cs4)cc3)N[C@@](Cc3ccccc3)(C(=O)OC)[C@H]2C1=O	?	?	15.1%	7.8	7.6%
CC(=O)N1C[C@H]2CON(C)[C@H]2C[C@H]1c1ccc(-c2ccc(C#N)cc2)cc1	?	?	0.3%	21.9	-1.1%
CC(C)c1nn2c(=O)cc(COC(=O)c3cccc(NC(=O)COc4ccc(F)cc4)c3)nc2s1	20.6µM*	13µM*	/	/	/
CC(Oc1ccccc1F)C(=O)NNC(=O)c1cccc(S(=O)(=O)N2CCN(C)CC2)c1 (configuration not stated)	-6.8%	8.4%	16.2%	4.8	4.1%
Cc1cc(C)c(NC(=O)CNC(=O)COC(=O)Cc2cccs2)c(C)c1	-10.7%	-2.2%	1.0%	-7.2	-0.9%
Cc1c(C(=O)NCc2ccco2)cnn1-c1ncc2c(n1)-c1ccccc1CC2	?	-6.6%[9.04 µM]	/	/	/
O=C(c1cccc(S(=O)(=O)N2CCOCC2)c1)N(Cc1ccco1)Cc1cccs1	?	?	1.6%	1.3	0.1%
COc1cc2cc(C(c3nnnn3C(C)(C)C)N3CCC(C)CC3)c(=O)[nH]c2cc1OC (configuration not stated)	8.9%	-14.3%	-11.5%	-5.7	0.6%
Cc1ccc(N(C(=O)Cn2nnc(-c3ccc(C)o3)n2)C(C(=O)NC2CCCC2)c2ccco2)cc1 (configuration not stated)	12.6µM*	?	?	6.1	?
O=C(O)c1c2c(nc3ccccc13)CCCC2	-1.2%	17.6%	/	/	/
c1ccc2c(c1)ccn1c(Cc3ccsc3)c(C3CCCCC3)nc21	14.6µM*	18.4µM*	?	11.3	-17.7%
N=c1ccn(Cc2ccccc2Cl)cc1	4.61µM*	5.17µM*	-16.5%	-5.7	-0.5%
CCOc1ccc2[nH]cc(C(=O)NCCc3ccccc3)c(=O)c2c1	?	?	-1.8%	-53.5*	-20.0%
CN(C)c1ccc(N=Nc2ccccc2C(=O)O)cc1	-24.6%	?	/	/	/
SMILES	DT40 TDP1 no CPT	DT40 TDP1 CPT	HT1080 IDH1KD tx	IL-1B inflam inh	HT1080NT lethal
CCCS(=O)(=O)NC(=O)C1(C)CCN(C(=O)c2cc(-c3cccs3)oc2C)C1 (configuration not stated)	9.1%	-28.5%	14.5%	1.6	13.4%
CCOC(=O)N1CCC(NC(=O)c2ccc3c(c2)sc2nc(-c4ccccc4)cn23)CC1	9.2µM*	14.6µM*	-22.1%	-15.4	-11.6%
FC(F)c1nc2nc(Cl)c(Cl)nc2[nH]1	?	16.4µM*	?	40.7	-13.4%
Cn1cccc1CC(=O)N/N=C/c1ccc(Cl)c([N+](=O)[O-])c1	-24.9%	-16.3%	0.7%	-89.7*	-8.3%
CC(C)C(C)NC(=O)COc1ccc(-c2ccccc2)cc1 (configuration not stated)	20.6µM*	18.4µM*	-1.2%	-7.8	0.7%
CCCN1CNc2c(c(=O)[nH]c(=S)n2CCc2ccc(C)cc2)C1	?	?	15.7%	/	8.2%
COc1cc(/C=C2/SC(=O)N(CC(=O)N3CCCC3)C2=O)ccc1Oc1ccc([N+](=O)[O-])cn1	20.6µM*	?	-3.1%	-63.3*	-1.2%
COc1cccc(-c2nc3nc(C)cc(C)n3c2NC2CCCC2)c1	?	?	0.6%	-10.7	-1.6%
Cc1cccc(C(=O)Nc2c3c(nn2-c2ccc(Cl)cc2)CS(=O)(=O)C3)c1	-26.2%	-18.6%	/	/	/
CCOCCCNC(=O)C(c1ccccc1)N(Cc1ccc2c(c1)OCO2)C(=O)c1ccccc1O (configuration not stated)	-21.9%	4.5%	12.6%	-8.6	5.0%
Cc1onc(-c2ccccc2Cl)c1C(=O)NCc1cccnc1	-0.3%	-17.4%	-2.5%	-14.0	-1.1%
CCOC(=O)N1CCN(C(=O)C[C@@H]2C[C@@]3(C(=O)OCC)CCC=C3N(Cc3cccc4ccccc34)C2=O)CC1	16.4µM*	?	-13.7%	10.3	-0.2%
COc1ccccc1NC(=O)C(C)OC(=O)/C=C/c1ccc2ccccc2n1 (configuration not stated)	?	29.1µM*	-3.4%	7.3	0.7%
COc1cc(C(=O)Nc2ccc(-c3nc4cc(C)ccc4o3)c(O)c2)cc(OC)c1OC	8.2µM*	11.6µM*	-24.8%[9.24 µM]	/	-2.1%

From PubChem
